The results in this text go back to PubChem BioAssay (EPA / NIEHS).

As a reminder, the AC50 is the midpoint of the concentration-response curve, whichever way the signal moves.

What all share (settings): mRNA level, 48 h; actives raise or lower the signal
Read-out in test [1]: CYP4A11 (gene 1579)
Briefly: LTEA_HepaRG_CYP4A11: Life Technologies and Expression Analysis (LTEA) Assay for CYP4A11 using HepaRG (AID 2283486). The gist of the method:
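Human hepatic HepaRG cultures receive duplicate 48 h exposures across a concentration-response series topping at 100 uM. Expression changes in CYP4A11 are measured by qRT-PCR relative to DMSO controls.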

Read-out in test [2]: Cytochrome P450 3A4 (Homo sapiens) (UniProt P08684)
Briefly: LTEA_HepaRG_CYP3A4: Life Technologies and Expression Analysis (LTEA) Assay for CYP3A4 using HepaRG (AID 2283487). The gist of the method:
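Differentiated HepaRG cells, plated 48 h, then dosed 48 h in serum-free induction medium with 0.5% DMSO, 8 half-log concentrations up to 100 uM, duplicate. CYP3A4 mRNA by qRT-PCR, normalized to ACTB/GAPDH/POLR2A; bidirectional fit versus DMSO.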

Read-out in test [3]: DNA damage-inducible transcript 3 (DDIT3), DDIT3 (gene 1649)
Briefly: LTEA_HepaRG_DDIT3: Life Technologies and Expression Analysis (LTEA) Assay for DNA damage-inducible transcript 3 (DDIT3) using HepaRG (AID 2283488). In outline:
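Differentiated human HepaRG cells in serum-free induction medium were exposed in duplicate for 48 h to 8 concentrations (top 100 uM, half-log steps, 0.5% DMSO). DDIT3 mRNA measured by TaqMan qRT-PCR, normalized to ACTB/GAPDH/POLR2A; bidirectional fit versus DMSO.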

Read-out in test [4]: Pro-epidermal growth factor (Homo sapiens) (UniProt P01133)
Nature of the test: LTEA_HepaRG_EGF: Life Technologies and Expression Analysis (LTEA) Assay for Epidermal growth factor (EGF) using HepaRG (AID 2283489). The gist of the method:
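Concentration-response mRNA assay: HepaRG cells dosed 48 h (max 100 uM, 0.5% DMSO), EGF measured by qRT-PCR and normalized to ACTB/GAPDH/POLR2A.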

Read-out in test [5]: Early growth response protein 1 (EGR1) transcription factor, EGR1 (gene 1958)
Nature of the test: LTEA_HepaRG_EGR1: Life Technologies and Expression Analysis (LTEA) Assay for Early growth response protein 1 (EGR1) transcription factor using HepaRG (AID 2283490). In outline: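 Read-out is EGR1 mRNA level by qRT-PCR, normalized to three housekeeping genes and analysed for gain or loss of signal against 0.5% DMSO. Source cells: human HepaRG, treated 48 h at up to 100 uM in half-log dilutions.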

Read-out in test [6]: Ezrin (EZR), EZR (gene 7430)
Nature of the test: LTEA_HepaRG_EZR: Life Technologies and Expression Analysis (LTEA) Assay for Ezrin (EZR) using HepaRG (AID 2283491). In outline: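 EZR transcript levels came from Fluidigm qRT-PCR and were normalized to three housekeeping genes after 48 h chemical exposure of HepaRG cells. Dosing used an 8-point half-log series with a 100 uM top concentration in 0.5% DMSO, tested in duplicate; both directions were fitted versus vehicle.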

Read-out in test [7]: Cytochrome P450 3A7 (Homo sapiens) (UniProt P24462)
Nature of the test: LTEA_HepaRG_CYP3A7: Life Technologies and Expression Analysis (LTEA) Assay for CYP3A7 using HepaRG (AID 2283492). The gist of the method: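 qRT-PCR of CYP3A7 in HepaRG lysates after 48 h treatment; concentration-response (8 points, max 100 uM) analysed bidirectionally relative to 0.5% DMSO controls.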

Read-out in test [8]: CYP3A5 (gene 1577)
Nature of the test: LTEA_HepaRG_CYP3A5: Life Technologies and Expression Analysis (LTEA) Assay for CYP3A5 using HepaRG (AID 2283493). The gist of the method:
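Differentiated HepaRG cells in serum-free induction medium were dosed 48 h with test chemicals (8-point half-log series, top 100 uM, 0.5% DMSO, duplicate). CYP3A5 mRNA measured by qRT-PCR, normalized to ACTB, GAPDH, POLR2A; bidirectional fit versus DMSO.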

Read-out in test [9]: Fatty Acid-Binding Protein 1 (FABP1), FABP1 (gene 2168)
Nature of the test: LTEA_HepaRG_FABP1: Life Technologies and Expression Analysis (LTEA) Assay for Fatty Acid-Binding Protein 1 (FABP1) using HepaRG (AID 2283494). The gist of the method: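 HepaRG, 48 h post-plating switched to serum-free induction medium, then dosed 48 h (duplicate, 8 pts, ≤100 uM, 0.5% DMSO). RNA → Fluidigm TaqMan qRT-PCR, FABP1 normed to ACTB/GAPDH/POLR2A. Bidirectional curve fit vs DMSO.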

Read-out in test [10]: Cytochrome P450 4A22 (Homo sapiens) (UniProt Q5TCH4)
Nature of the test: LTEA_HepaRG_CYP4A22: Life Technologies and Expression Analysis (LTEA) Assay for Cytochrome P450 4A22 (CYP4A22) using HepaRG (AID 2283495). The gist of the method: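 Concentration-response (8 points, max 100 uM, 0.5% DMSO) in human HepaRG liver cells after 48 h exposure. CYP4A22 mRNA by TaqMan qRT-PCR with housekeeping-gene normalization.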

Read-out in test [11]: Cytochrome P450 7A1 (Homo sapiens) (UniProt P22680)
Nature of the test: LTEA_HepaRG_CYP7A1: Life Technologies and Expression Analysis (LTEA) Assay for Cytochrome P450 7A1 (CYP7A1) using HepaRG (AID 2283496). In outline:
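Gene expression endpoint in human HepaRG liver cells treated for 48 h with test chemicals (up to 100 uM, 0.5% DMSO). Values come from bidirectional concentration-response fitting versus DMSO.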

Read-out in test [12]: Glutathione S-Transferase (GSTA2), GSTA2 (gene 2939)
Nature of the test: LTEA_HepaRG_GSTA2: Life Technologies and Expression Analysis (LTEA) Assay for Glutathione S-Transferase (GSTA2) using HepaRG (AID 2283497). In outline:
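HepaRG, 48 h dosing, 8-pt half-log CRC from 100 uM, 0.5% DMSO vehicle, n=2; RNA → Fluidigm TaqMan qRT-PCR; GSTA2 vs ACTB/GAPDH/POLR2A; gain/loss fit vs DMSO.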

Read-out in test [13]: Glutamate-cysteine ligase regulatory (GCLM), GCLM (gene 2730)
Briefly: LTEA_HepaRG_GCLM: Life Technologies and Expression Analysis (LTEA) Assay for Glutamate-cysteine ligase regulatory (GCLM) using HepaRG (AID 2283500). The gist of the method: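 Differentiated human HepaRG cells exposed 48 h in serum-free induction medium to 8-point half-log concentrations (top 100 uM, 0.5% DMSO), in duplicate. GCLM mRNA quantified by qRT-PCR, normalized to ACTB, GAPDH, POLR2A; bidirectional fitting versus DMSO.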

Read-out in test [14]: Heat shock 70 kDa protein 1 (HSPA1A), gene 3303
Nature of the test: LTEA_HepaRG_HSPA1A: Life Technologies and Expression Analysis (LTEA) Assay for Heat shock 70 kDa protein 1 (HSPA1A) using HepaRG (AID 2283502). In outline:
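Differentiated human HepaRG cells in serum-free induction medium were exposed in duplicate for 48 h to eight concentrations (top 100 uM, half-log steps, 0.5% DMSO). HSPA1A mRNA was quantified by qRT-PCR, normalized to ACTB, GAPDH and POLR2A, and fitted bidirectionally against DMSO.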

Read-out in test [15]: Hypoxia-inducible factor 1-alpha (Homo sapiens) (UniProt Q16665)
Nature of the test: LTEA_HepaRG_HIF1A: Life Technologies and Expression Analysis (LTEA) Assay for Hypoxia-inducible factor 1 (HIF1A) Trancription factor using HepaRG (AID 2283503).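 Note: HIF1A transcript by TaqMan qRT-PCR normalized to ACTB GAPDH and POLR2A.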 In outline: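 HepaRG, 48 h exposure, 8-pt half-log series from 100 uM, 0.5% DMSO vehicle, duplicates. Readout: HIF1A transcript by qRT-PCR (Fluidigm array), housekeeping-normalised. Bidirectional curve fit vs DMSO baseline.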

Read-out in test [16]: 3-Hydroxy-3-Methylglutaryl-CoA Synthase 2 (HMGCS2), HMGCS2 (gene 3158)
Briefly: LTEA_HepaRG_HMGCS2: Life Technologies and Expression Analysis (LTEA) Assay for 3-Hydroxy-3-Methylglutaryl-CoA Synthase 2 (HMGCS2) using HepaRG (AID 2283504). The gist of the method:
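This steatosis marker was read as HMGCS2 mRNA change in HepaRG cells treated 48 h with up to 100 uM chemical. Normalisation used housekeeping genes; activity in either direction was fitted relative to 0.5% DMSO vehicle.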

Read-out in test [17]: HGF (gene 3082)
Briefly: LTEA_HepaRG_HGF: Life Technologies and Expression Analysis (LTEA) Assay for Hepatocyte Growth Facto (HGF) using HepaRG (AID 2283505). The gist of the method:
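Using HepaRG monolayers kept in 0.5% DMSO, chemicals were tested in duplicate over eight half-log concentrations from 100 uM for 48 h. Endpoint: HGF mRNA change relative to DMSO, normalized to ACTB/GAPDH/POLR2A.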

Read-out in test [18]: Glutathione S-transferase M3 (GSTM3), GSTM3 (gene 2947)
Briefly: LTEA_HepaRG_GSTM3: Life Technologies and Expression Analysis (LTEA) Assay for Glutathione S-transferase M3 (GSTM3) using HepaRG (AID 2283501). In outline: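 Expression of GSTM3 is determined by qRT-PCR in human liver HepaRG cells treated 48 h with an 8-point half-log range from 100 uM in 0.5% DMSO.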

SMILES strings stand for the structures. Activity calls are given as the source filed them. Rule for the calls: active = hit-call score of the fitted dose curve at least 0.9, where 1 is the maximum; inactive = score below 0.9.

Sequence of Cytochrome P450 3A4 (Homo sapiens) (P08684 whole entry, looked up): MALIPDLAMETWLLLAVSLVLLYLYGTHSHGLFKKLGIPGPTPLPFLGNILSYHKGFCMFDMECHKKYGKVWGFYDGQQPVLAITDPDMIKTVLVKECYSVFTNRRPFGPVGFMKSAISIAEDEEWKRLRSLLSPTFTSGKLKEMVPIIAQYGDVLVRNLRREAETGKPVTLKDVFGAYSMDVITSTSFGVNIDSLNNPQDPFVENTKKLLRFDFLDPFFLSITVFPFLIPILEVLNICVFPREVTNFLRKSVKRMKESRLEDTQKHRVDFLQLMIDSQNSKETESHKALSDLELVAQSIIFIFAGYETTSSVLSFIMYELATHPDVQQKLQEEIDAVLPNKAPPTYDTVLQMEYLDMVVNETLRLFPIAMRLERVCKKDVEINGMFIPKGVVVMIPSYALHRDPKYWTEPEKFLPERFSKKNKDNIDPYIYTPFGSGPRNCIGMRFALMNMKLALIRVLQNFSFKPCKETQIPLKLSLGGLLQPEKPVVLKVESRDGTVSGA
Sequence of Hypoxia-inducible factor 1-alpha (Homo sapiens) (Q16665 whole entry, looked up): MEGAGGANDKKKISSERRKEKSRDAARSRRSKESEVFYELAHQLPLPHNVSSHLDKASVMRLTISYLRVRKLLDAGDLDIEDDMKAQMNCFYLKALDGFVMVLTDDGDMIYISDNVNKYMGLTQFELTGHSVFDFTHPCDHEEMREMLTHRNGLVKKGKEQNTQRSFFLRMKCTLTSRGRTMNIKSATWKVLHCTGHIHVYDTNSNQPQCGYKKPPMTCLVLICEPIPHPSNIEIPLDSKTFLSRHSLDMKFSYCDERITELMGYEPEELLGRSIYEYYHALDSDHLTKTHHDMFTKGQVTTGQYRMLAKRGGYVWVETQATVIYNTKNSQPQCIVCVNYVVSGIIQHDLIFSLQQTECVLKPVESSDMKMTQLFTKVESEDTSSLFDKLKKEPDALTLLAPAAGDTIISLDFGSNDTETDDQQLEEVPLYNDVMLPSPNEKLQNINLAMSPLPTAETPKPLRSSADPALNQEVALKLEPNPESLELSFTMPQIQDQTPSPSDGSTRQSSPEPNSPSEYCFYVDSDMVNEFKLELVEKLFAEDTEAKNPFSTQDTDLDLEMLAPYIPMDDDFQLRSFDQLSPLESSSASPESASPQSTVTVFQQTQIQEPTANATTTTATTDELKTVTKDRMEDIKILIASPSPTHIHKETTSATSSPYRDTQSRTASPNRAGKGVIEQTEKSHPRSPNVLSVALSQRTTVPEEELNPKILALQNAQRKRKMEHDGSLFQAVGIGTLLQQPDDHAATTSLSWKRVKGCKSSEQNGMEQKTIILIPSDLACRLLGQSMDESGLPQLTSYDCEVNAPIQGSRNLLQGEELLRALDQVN
Sequence of Cytochrome P450 3A7 (Homo sapiens) (P24462 whole entry, looked up): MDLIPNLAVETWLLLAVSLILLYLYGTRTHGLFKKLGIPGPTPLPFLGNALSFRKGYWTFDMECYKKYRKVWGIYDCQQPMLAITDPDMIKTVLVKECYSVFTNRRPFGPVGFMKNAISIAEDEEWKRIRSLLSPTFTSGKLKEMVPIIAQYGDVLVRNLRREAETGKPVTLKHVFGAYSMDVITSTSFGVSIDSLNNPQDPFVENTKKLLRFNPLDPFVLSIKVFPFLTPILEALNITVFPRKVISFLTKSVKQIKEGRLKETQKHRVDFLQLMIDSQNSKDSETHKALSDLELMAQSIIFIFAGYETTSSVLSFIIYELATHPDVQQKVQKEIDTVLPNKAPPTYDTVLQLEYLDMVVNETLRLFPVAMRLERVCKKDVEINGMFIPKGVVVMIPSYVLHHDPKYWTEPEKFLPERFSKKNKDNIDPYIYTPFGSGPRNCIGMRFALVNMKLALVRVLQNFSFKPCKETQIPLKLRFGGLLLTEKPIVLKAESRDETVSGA

As for `O=C(O)C(F)(F)C(F)(F)C(F)(F)C(F)(F)C(F)(F)F`, the half-maximal activity concentration (AC50) in [1] was 50 µM (active); in [9] it was 12 µM (active); in [10] it was 13.3 µM (active); in [16], 2.41 µM (active). Further, the compound was called inactive in test [2], in test [3], in [4], in test [5], in test [6] and in [7]. For the same compound, the result in test [8], in test [11], in [12], in test [13], in [14] and in [15] was inactive. Besides, the outcome in test [17] was inactive.

For the compound `CCC(C)(c1ccc(O)cc1)c1ccc(O)cc1`, the compound was called inactive in test [1], in test [2], in test [3], in test [4], in [5] and in test [6]. For the same compound, the result in test [7], in test [8], in [9], in test [10], in [12] and in [13] was inactive. Further, the result in test [14], in test [15], in test [16] and in test [17] was inactive. For the same compound, in test [11], the AC50 was 50 µM (active).

As to `CC(C)C(=O)OCC(C)(C)C(OC(=O)C(C)C)C(C)C` (configuration not stated), the outcome in test [1], in test [2], in test [3], in test [4], in [5] and in [6] was inactive. Also, the outcome in test [7], in [8], in test [9], in test [10], in test [11] and in test [12] was inactive. Further, the call in test [13], in test [18], in [14], in [15], in [16] and in [17] was inactive.

As for `Cc1ccccc1[N+](=O)[O-]`, the result in test [1], in test [2], in test [3], in [4], in test [5] and in test [6] was inactive. Moreover, the compound was called inactive in test [7], in test [8], in [9], in [10], in [11] and in [12]. The call in test [13], in test [18], in test [14], in test [15], in [16] and in [17] was inactive.

As to `COc1ccc(O)c(C(C)(C)C)c1`, the call in [1], in test [3], in test [4], in [5], in test [6] and in [7] was inactive. Further, the compound was called inactive in test [8], in test [9], in test [10], in [11], in test [12] and in [13]. In addition, the result in test [14], in [15], in test [16] and in test [17] was inactive. Also, the AC50 in test [2] was 66.4 µM (active).
